The results in this text go back to PubChem BioAssay (NCI).

Molecules are shown by their SMILES. This is part of a sample that, as a whole, favours compounds with a hit. Of some 83,000 tested, about 20% had one in any assay.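 Assay: single dose, 48 h. Readout: percent growth (0 = no net growth; negative = cell death). Active: <10.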 A number with no mark means an inactive call. Calls of active or inactive are those of the source.

The test system of the assay is HL-60(TB) leukemia. In words: NCI-60 one-dose screen, 48 h (100 = growth as untreated, 0 = no growth, -100 = all killed). The conditions noted are these: 10 µM unless noted.
As to `CCOC(=O)CC1C(COC(=O)NC)OC(n2cnc3c(NC(=O)Nc4ccccc4)ncnc32)C1O[Si](C)(C)C(C)(C)C` (stereo unspecified), the growth is 23.5%.

Take `Cc1ccc2c(c1)C(C)Cc1c(N(C)C)ncnc1N2C` (stereo unspecified): the growth was -5.91% (active).

In the case of `NC1CCC(Nc2nc(NCc3ccc(-c4ccco4)nc3)c3ncn(C4CCCC4)c3n2)CC1` (stereo unspecified), the growth is -33.3% (active).

`COc1ccc(NNS(=O)(=O)O)cc1`: the growth is 103%.

As for `COc1ccc2nc3cc(Cl)ccc3c(Nc3cc(C(C)C)c(O)cc3C)c2c1`, the growth is 7.64% (active).

Regarding `CCCCCC[C@@H](O)C/C=C\CCCCCCCC(=O)OCCOC`, the growth was 156%.

In the case of `COc1cc(OC)cc(N2C(=O)N(Cc3ccc(C(C)(C)C)cc3)c3ccccc3S2(=O)=O)c1`, the growth is 67.9%.

Turning to `CCOC(=O)c1cnc2c(N=Nc3ccc(OC)cc3)c(N)nn2c1N`, the growth was 96.2%.

In the case of `CCCNCCC(C)=O`, the growth is 108%.

For `Nc1n[nH]c2cccc(C#Cc3cccc(NC(=O)c4cc(N5CCOCC5)cc(C(F)(F)F)c4)c3)c12`, the growth is 10.6%.

Regarding `COc1ccc(/C(C)=C(\c2ccc(OCCN3CCCCCC3)cc2)c2ccc(OC(=O)C3CCCCC3)cc2)cc1`, the growth was -41.1% (active).

Take `Nc1nc2ccccc2c2c(=O)c3cccc(Cl)c3sc12`: the growth is 93.7%.

Turning to `Cn1c(=O)c2nc(SCc3ccccc3)n(C)c2n(C)c1=O`, the growth is 92.3%.

As for `CCN1CCN(Cc2ccc(NC(=O)Nc3cccc(-n4ccc5c(NC(=O)c6ccccc6)nccc54)c3)cc2C(F)(F)F)CC1`, the growth is 112%.

As to `Nc1cccc(C(=O)Nc2ccc3c(O)c(N=Nc4ccc(N=Nc5ccc(S(=O)(=O)O)cc5)cc4)c(S(=O)(=O)O)cc3c2)c1`, the growth is 88.7%.

Take `CCCCC1COc2cccc3c(SCC(=O)N(C)c4cccc5ccccc45)cc[n+]1c23` (stereo unspecified): the growth was 89.8%.

As for `CCOc1nc(-c2ccccc2)cc2c(O)c(C(=O)N/N=C/c3ccc(O)cc3O)[nH]c(=O)c12`, the growth was 19.7%.

`CCC(=O)Oc1ccc(OC)cc1`: the growth was 82.6%.

With `Nc1nc(N)c2cc(CNc3ccc(Cl)c(Cl)c3)ccc2n1`, the growth is 1.98% (active).

Consider `CN1CCN(Cc2ccc(NC(=O)c3cncc(C#Cc4c(N)ncc5c(F)cccc45)c3)cc2C(F)(F)F)CC1`, for which the growth is -60.4% (active).

On to `CCOC(=O)c1c(C)n2c(=O)cc(C)c3c(OC(C)=O)c(OC(C)=O)cc1c32`, for which the growth was 0.923% (active).

For the compound `CCOC(=O)c1c(C)nn(CC(O)c2ccccc2)c1NC(=O)Nc1cccc(F)c1` (stereo unspecified), the growth was 107%.

Take `O=C(Nc1ccc(NC(=O)c2cc(=O)[nH]c3ccccc23)cc1)Nc1cccc(C(F)(F)F)c1`: the growth was 99.8%.

For the compound `CCOc1cccc(NC2=C(Br)C(=O)C(C)=C(C)C2=O)c1`, the growth is -12.5% (active).

For `O=C1/C(=C\c2cccn2C(=O)c2ccccc2)c2ccccc2N1c1c(Cl)cccc1Cl`, the growth was 9.37% (active).

For `CC1OC(n2c3ccccc3c3c4c(c5c6ccccc6[nH]c5c32)C(=O)N(CCN[C@H]2CCC[C@@H]2N)C4=O)CC(O)C1O` (stereo partly specified), the growth is 54.3%.
